# Laboratory results: ChEMBL document CHEMBL3988442, “University of Dundee, Small-Polar-MMV Screening Library” (2021)
# Target: AMP-activated protein kinase, AMPK (Homo sapiens) (UniProt P54646+O43741+P54619+Q9UGJ0+Q9Y478+Q13131+Q9UGI9)
# Test: AMP-dependent Kinase enzyme assay. An in vitro enzyme assay that detects ADP turnover that is directly proportional to AMPK activity. This uses naive AMPK that is activated during the assay with MK-8722
# Type: functional
# Design: scale not given: direction of the effect not stated beside the values
# Settings: 30 µM
row,SMILES,Percent Effect [%]
1,O=C(CCC1CCCN(C(=O)CCc2ccc(F)c(F)c2)C1)NC1CC1 (stereo not given),5.21
2,CC1(C)OC(=O)N(CC(=O)N2CCC(c3ccccc3F)C2)C1=O (stereo not given),12.7
3,Cc1cc(NC(=O)N2CCN(c3cccs3)CC2)ccc1C(N)=O,6.86
4,O=C(NC1CCN(c2ccccc2OC(F)F)C1)c1cccnc1 (stereo not given),-0.669
5,Cc1cc(N(C)CC2COc3ccccc3O2)nc(C)n1 (stereo not given),1.48
6,CC(C)(CNC(=O)c1ccc(Cl)o1)NC(=O)OC(C)(C)C,-2.97
7,Cc1ncsc1C(=O)N[C@@H](Cc1ccccc1)C(N)=O,8.09
8,CCc1cnc(CNC(=O)NCCc2ccc(O)cc2)s1,47.9
9,CC(C)N1CCCC(CNC(=O)CN(C)S(=O)(=O)c2ccccc2)C1 (stereo not given),-1.71
10,COc1ccc(CCC(C)Nc2cccc(SC)c2)cc1 (stereo not given),-6.2
11,O=C(Cc1ccccc1Cl)Nc1cc(N2CCCC2)ncn1,0.395
12,Cc1nc(COC(=O)c2cccc3c2OCCO3)cs1,3.39
13,CCn1nc(C)c(C(=O)N2C[C@@H](CN(C)CCOC)[C@@H](CO)C2)c1C,-7.64
14,CC(=O)NCCCNC(=O)N1CCN(c2cc(F)ccc2F)CC1,6.39
15,c1csc(-c2noc(C3CNC3)n2)c1,8.02
16,Cc1cccc(COc2ccc(C(C)NC(=O)CNC(N)=O)cc2)c1 (stereo not given),1.42
17,CCCc1nc(C(=O)N2CCn3nc(C(=O)OC)cc3C2)cs1,1.42
18,CC(C)OCCCNC(=O)CN1CCN(c2nccs2)C(C)C1 (stereo not given),13.6
19,OCCc1cc(C2CCCN2c2ncccn2)n[nH]1 (stereo not given),11.9
20,Cn1ccc(C(=O)N2CCCC2c2cc(CO)[nH]n2)n1 (stereo not given),20.7
